Holding throughout (experiment): PBM; 200 nM protein, PBS
What all share (conditions): dsDNA, one strand shown

Test [1] addresses HOXA7 (Homo sapiens, UniProt P31268 116-202).
The target of test [2] is HOXA7 (Homo sapiens, UniProt P31268 116-202, W177C).
The target of test [3] is PROP1 (Homo sapiens, UniProt O75360 56-141).
For test [4], the target named is PROP1 (Homo sapiens, UniProt O75360 56-141, R99H).
For test [5], the target named is PROP1 (Homo sapiens, UniProt O75360 56-141, F88S).
For test [6], the target named is ALX1 (Homo sapiens, UniProt Q15699 118-204, L144V).
Sequence of ALX1 (Homo sapiens, UniProt Q15699 118-204, L144V) (Q15699 118-204 L144V): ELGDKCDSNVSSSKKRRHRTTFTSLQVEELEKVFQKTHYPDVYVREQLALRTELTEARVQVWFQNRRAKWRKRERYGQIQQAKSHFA
Test [7] deals with ALX1 (Homo sapiens, UniProt Q15699 118-204, L144R).
Sequence of ALX1 (Homo sapiens, UniProt Q15699 118-204, L144R) (Q15699 118-204 L144R): as the sequence (Q15699 118-204 L144V) above, with V27R counted along it
The target in test [8] is ALX1 (Homo sapiens, UniProt Q15699 118-204).
Sequence of ALX1 (Homo sapiens, UniProt Q15699 118-204) (Q15699 118-204): as the sequence (Q15699 118-204 L144V) above, with V27L counted along it
The target in test [9] is MSX2 (Homo sapiens, UniProt P35548 130-214, R199I).
Sequence of MSX2 (Homo sapiens, UniProt P35548 130-214, R199I) (P35548 130-214 R199I): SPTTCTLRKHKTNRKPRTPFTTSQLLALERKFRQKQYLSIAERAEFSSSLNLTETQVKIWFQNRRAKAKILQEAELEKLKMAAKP
Test [10] concerns the target MSX2 (Homo sapiens, UniProt P35548 130-214).
For test [11], the target named is MSX2 (Homo sapiens, UniProt P35548 130-214, F161Y).
Sequence of MSX2 (Homo sapiens, UniProt P35548 130-214, F161Y) (P35548 130-214 F161Y): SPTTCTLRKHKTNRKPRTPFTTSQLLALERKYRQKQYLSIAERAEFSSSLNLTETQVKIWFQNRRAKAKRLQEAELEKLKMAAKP
The target of test [12] is T1, PAX4 (Homo sapiens, UniProt O43316 9-242, R200K).
T1 sequence: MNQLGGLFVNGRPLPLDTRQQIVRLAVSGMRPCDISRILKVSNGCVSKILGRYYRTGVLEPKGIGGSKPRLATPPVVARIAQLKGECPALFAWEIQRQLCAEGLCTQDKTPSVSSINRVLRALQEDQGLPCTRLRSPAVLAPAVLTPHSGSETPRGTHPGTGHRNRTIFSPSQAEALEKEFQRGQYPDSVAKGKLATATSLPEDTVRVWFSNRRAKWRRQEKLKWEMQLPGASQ

Test [13] addresses T2, PAX4 (Homo sapiens, UniProt O43316 9-242).
T2 sequence: T1 sequence with K192R

Test [14] deals with T3, PAX4 (Homo sapiens, UniProt O43316 9-242, R200Q).
T3 sequence: T1 sequence with K192Q

In test [15] the target is T4, PAX4 (Homo sapiens, UniProt O43316 9-242, F177V).
T4 sequence: T1 sequence with F169V, K192R

Test [16] deals with T5, PAX4 (Homo sapiens, UniProt O43316 9-242, F177Y).
T5 sequence: T1 sequence with F169Y, K192R

In test [17] the target is T6, PAX4 (Homo sapiens, UniProt O43316 9-242, R227W).
T6 sequence: T1 sequence with K192R, R219W

Test [18] deals with NKX3-2 (Homo sapiens, UniProt P78367 192-278, P234S).
Sequence of NKX3-2 (Homo sapiens, UniProt P78367 192-278, P234S) (P78367 192-278 P234S): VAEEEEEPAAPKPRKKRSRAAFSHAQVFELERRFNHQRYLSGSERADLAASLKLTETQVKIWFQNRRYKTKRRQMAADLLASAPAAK
Test [19] addresses NKX3-2 (Homo sapiens, UniProt P78367 192-278).
For another test, the target named is ALX3 (Homo sapiens, UniProt O95076 139-225).
Sequence of ALX3 (O95076 139-225): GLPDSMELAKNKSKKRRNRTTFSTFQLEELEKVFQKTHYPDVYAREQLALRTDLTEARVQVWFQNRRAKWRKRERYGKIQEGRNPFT

Changes are numbered by the printed parent chain.

Sequence of HOXA7 (Homo sapiens, UniProt P31268 116-202) (P31268 116-202): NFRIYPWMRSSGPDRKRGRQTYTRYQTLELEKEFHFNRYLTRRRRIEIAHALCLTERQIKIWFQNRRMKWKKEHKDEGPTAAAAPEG
Sequence of HOXA7 (Homo sapiens, UniProt P31268 116-202, W177C) (P31268 116-202 W177C): as the sequence (P31268 116-202) above, with W62C counted along it
Sequence of PROP1 (Homo sapiens, UniProt O75360 56-141, R99H) (O75360 56-141 R99H): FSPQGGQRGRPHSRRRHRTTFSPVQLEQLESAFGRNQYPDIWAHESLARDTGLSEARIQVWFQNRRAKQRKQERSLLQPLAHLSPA
Sequence of PROP1 (Homo sapiens, UniProt O75360 56-141) (O75360 56-141): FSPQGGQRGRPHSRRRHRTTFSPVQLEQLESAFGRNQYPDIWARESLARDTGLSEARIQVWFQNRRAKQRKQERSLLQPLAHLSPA
Sequence of PROP1 (Homo sapiens, UniProt O75360 56-141, F88S) (O75360 56-141 F88S): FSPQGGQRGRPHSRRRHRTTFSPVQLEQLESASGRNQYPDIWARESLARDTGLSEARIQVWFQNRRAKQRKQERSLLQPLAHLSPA
Sequence of MSX2 (Homo sapiens, UniProt P35548 130-214) (P35548 130-214): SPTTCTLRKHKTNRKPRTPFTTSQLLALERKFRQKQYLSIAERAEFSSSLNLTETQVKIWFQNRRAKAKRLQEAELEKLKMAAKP
Sequence of NKX3-2 (Homo sapiens, UniProt P78367 192-278) (P78367 192-278): as the sequence (P78367 192-278 P234S) above, with S43P counted along it

In the case of ATAAGTAT, the binding signal in the test with HOXA7 [1] was 9.57 upbm affinity estimate (log intensity, higher = more binding, comparable within an allelic series); with HOXA7 [2], 8.76 upbm affinity estimate (log intensity, higher = more binding, comparable within an allelic series).

For the sequence AGCTTTCC, the binding signal was 8.42 upbm affinity estimate (log intensity, higher = more binding, comparable within an allelic series) in the test with HOXA7 [1]; 6.7 upbm affinity estimate (log intensity, higher = more binding, comparable within an allelic series) in the test with PROP1 [3]; 6.84 upbm affinity estimate (log intensity, higher = more binding, comparable within an allelic series) with PROP1 [4]; 7.01 upbm affinity estimate (log intensity, higher = more binding, comparable within an allelic series) with PROP1 [5]; 8.43 upbm affinity estimate (log intensity, higher = more binding, comparable within an allelic series) with HOXA7 [2].

For the sequence GCTATAAC, the binding signal is 9.4 upbm affinity estimate (log intensity, higher = more binding, comparable within an allelic series) with HOXA7 [1]; 8.22 upbm affinity estimate (log intensity, higher = more binding, comparable within an allelic series) in the test with ALX1 [6]; 8.11 upbm affinity estimate (log intensity, higher = more binding, comparable within an allelic series) with ALX1 [7]; 8.68 upbm affinity estimate (log intensity, higher = more binding, comparable within an allelic series) with HOXA7 [2]; 8.21 upbm affinity estimate (log intensity, higher = more binding, comparable within an allelic series) with ALX1 [8].

ATATTAGA: the binding signal was 9.95 upbm affinity estimate (log intensity, higher = more binding, comparable within an allelic series) with HOXA7 [1]; 11.1 upbm affinity estimate (log intensity, higher = more binding, comparable within an allelic series) with MSX2 [9]; 11.8 upbm affinity estimate (log intensity, higher = more binding, comparable within an allelic series) with MSX2 [10]; 11.5 upbm affinity estimate (log intensity, higher = more binding, comparable within an allelic series) in the test with MSX2 [11]; 8.88 upbm affinity estimate (log intensity, higher = more binding, comparable within an allelic series) with HOXA7 [2].

Regarding CGTTGCTC, the binding signal with HOXA7 [1] is 8.49 upbm affinity estimate (log intensity, higher = more binding, comparable within an allelic series); with PAX4 [12], 9.58 upbm affinity estimate (log intensity, higher = more binding, comparable within an allelic series); in the test with PAX4 [13], 9.38 upbm affinity estimate (log intensity, higher = more binding, comparable within an allelic series); with PAX4 [14] it was 9.57 upbm affinity estimate (log intensity, higher = more binding, comparable within an allelic series); with PAX4 [15] it was 9.52 upbm affinity estimate (log intensity, higher = more binding, comparable within an allelic series); in the test with PAX4 [16], 9.55 upbm affinity estimate (log intensity, higher = more binding, comparable within an allelic series). The binding signal with PAX4 [17] was 9.55 upbm affinity estimate (log intensity, higher = more binding, comparable within an allelic series); with HOXA7 [2] it was 8.47 upbm affinity estimate (log intensity, higher = more binding, comparable within an allelic series).

As for AGGCAGGC, the binding signal with HOXA7 [1] is 8.15 upbm affinity estimate (log intensity, higher = more binding, comparable within an allelic series); in the test with PAX4 [12], 9.23 upbm affinity estimate (log intensity, higher = more binding, comparable within an allelic series); in the test with PAX4 [13], 9.23 upbm affinity estimate (log intensity, higher = more binding, comparable within an allelic series); with PAX4 [14], 9.37 upbm affinity estimate (log intensity, higher = more binding, comparable within an allelic series); with PAX4 [15] it was 9.22 upbm affinity estimate (log intensity, higher = more binding, comparable within an allelic series); in the test with PAX4 [16], 9.34 upbm affinity estimate (log intensity, higher = more binding, comparable within an allelic series). In addition, the binding signal is 9.36 upbm affinity estimate (log intensity, higher = more binding, comparable within an allelic series) with PAX4 [17] and 8.3 upbm affinity estimate (log intensity, higher = more binding, comparable within an allelic series) with HOXA7 [2].

Consider GCAAGCTA, for which the binding signal with HOXA7 [1] is 8.39 upbm affinity estimate (log intensity, higher = more binding, comparable within an allelic series); with HOXA7 [2] it was 8.42 upbm affinity estimate (log intensity, higher = more binding, comparable within an allelic series).

CGGCGTTC: the binding signal with HOXA7 [1] is 8.31 upbm affinity estimate (log intensity, higher = more binding, comparable within an allelic series); in the test with ALX1 [6] it was 6.29 upbm affinity estimate (log intensity, higher = more binding, comparable within an allelic series); with ALX1 [7] it was 6.24 upbm affinity estimate (log intensity, higher = more binding, comparable within an allelic series); in the test with HOXA7 [2], 8.26 upbm affinity estimate (log intensity, higher = more binding, comparable within an allelic series); with NKX3-2 [18], 10.4 upbm affinity estimate (log intensity, higher = more binding, comparable within an allelic series); in the test with ALX1 [8] it was 6.31 upbm affinity estimate (log intensity, higher = more binding, comparable within an allelic series). Further, the binding signal in the test with NKX3-2 [19] is 10.4 upbm affinity estimate (log intensity, higher = more binding, comparable within an allelic series).

Consider CAGTGCGG, for which the binding signal with HOXA7 [1] was 8.54 upbm affinity estimate (log intensity, higher = more binding, comparable within an allelic series); in the test with PROP1 [3], 6.84 upbm affinity estimate (log intensity, higher = more binding, comparable within an allelic series); with PROP1 [4], 6.82 upbm affinity estimate (log intensity, higher = more binding, comparable within an allelic series); with PROP1 [5], 6.73 upbm affinity estimate (log intensity, higher = more binding, comparable within an allelic series); in the test with HOXA7 [2], 8.37 upbm affinity estimate (log intensity, higher = more binding, comparable within an allelic series).

As to AACTTTAT, the binding signal with HOXA7 [1] was 9.71 upbm affinity estimate (log intensity, higher = more binding, comparable within an allelic series); with ALX3, 9.63 upbm affinity estimate (log intensity, higher = more binding, comparable within an allelic series); with HOXA7 [2] it was 8.8 upbm affinity estimate (log intensity, higher = more binding, comparable within an allelic series).

As to CTGAAGGC, the binding signal was 8.34 upbm affinity estimate (log intensity, higher = more binding, comparable within an allelic series) with HOXA7 [1] and 8.31 upbm affinity estimate (log intensity, higher = more binding, comparable within an allelic series) in the test with HOXA7 [2].
